Our source for the composite z-score and z-score values is PubChem BioAssay.

Experiment [1] can be described thus: small molecules captured by biotinylated probe aFSTL3 – biochemical, small-molecule microarray, fluorescence 635/667, stem cell growth factor project, primary screen (AID 1064).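 Also: measures binding of the biotinylated anti-FSTL3 antibody to printed compounds.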 Particulars: higher = more signal.
Experiment [2] can be described thus: binders from COS7 lysate, DM2A8 probe, primary screen, torsin A project, cell lysate, small-molecule microarray, fluorescence 635/667 (AID 1065). Particulars: higher = more signal, COS7 lysate expressing mutant human TOR1A.
The nature of experiment [3]: small molecules captured by biotinylated probe aFGF2 – biochemical, small-molecule microarray, fluorescence 635/667, stem cell growth factor project, primary screen (AID 1067).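 Also: measures binding of biotinylated aFGF2 protein to printed compounds on slides; z-score merges feature fluorescence and signal-to-noise across triplicate slides.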 Particulars: higher = more signal.
A short description of experiment [4]: small molecules captured by biotinylated probe aFGF10 – biochemical, small-molecule microarray, fluorescence 635/667, stem cell growth factor project, primary screen (AID 1071).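 Also: score merges 667 nm spot intensity and signal to noise from triplicate slides.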 Particulars: higher = more signal.
Experiment [5] has as its target Neurogenic locus notch homolog protein 2 (Homo sapiens) (UniProt Q04721). The experiment in a line: small molecules binding Notch2 protein – biochemical, small-molecule microarray, 635 nm fluorescence, stem cell growth factors, primary screen (AID 1073). Particulars: higher = more signal.
The target in experiment [6] is Pro-neuregulin-1, membrane-bound isoform (Homo sapiens) (UniProt Q02297). The experiment in a line: small molecules binding neuregulin-1 protein – biochemical, small-molecule microarray, fluorescence 635/667, psychiatric disease protein project, primary screen (AID 1075).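 Also: score combines 667 nm spot fluorescence with signal to noise.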 Particulars: NRG1 binding, 635 nm fluorescence, higher = more signal.
Chain of Pro-neuregulin-1, membrane-bound isoform (Homo sapiens) (Q02297 whole entry, looked up, the tested form may be a part, canonical isoform): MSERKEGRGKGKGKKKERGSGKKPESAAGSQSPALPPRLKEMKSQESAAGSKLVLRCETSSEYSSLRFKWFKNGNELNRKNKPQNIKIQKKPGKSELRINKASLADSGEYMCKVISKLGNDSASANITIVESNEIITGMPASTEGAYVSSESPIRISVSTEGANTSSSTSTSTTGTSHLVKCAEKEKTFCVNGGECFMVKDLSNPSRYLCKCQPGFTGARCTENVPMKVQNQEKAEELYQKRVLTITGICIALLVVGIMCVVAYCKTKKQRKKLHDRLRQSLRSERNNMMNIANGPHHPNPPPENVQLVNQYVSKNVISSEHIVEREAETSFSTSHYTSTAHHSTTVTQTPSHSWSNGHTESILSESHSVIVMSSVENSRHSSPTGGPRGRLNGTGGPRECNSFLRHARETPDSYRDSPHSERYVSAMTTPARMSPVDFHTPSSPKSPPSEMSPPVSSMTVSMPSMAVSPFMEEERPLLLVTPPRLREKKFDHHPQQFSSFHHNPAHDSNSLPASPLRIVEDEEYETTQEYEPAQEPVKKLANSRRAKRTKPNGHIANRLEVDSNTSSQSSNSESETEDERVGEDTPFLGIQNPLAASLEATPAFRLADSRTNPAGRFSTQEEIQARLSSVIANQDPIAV
For experiment [7], the system named is Neuregulin-1 EGF-like domain. Put plainly: small molecules binding NRG1 EGF domain – biochemical, small-molecule microarray, 635 nm fluorescence, primary screen (AID 1081).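 Also: binding of the protein to compounds printed on small-molecule microarray slides.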 Particulars: higher = more signal.
A short description of experiment [8]: FRG1 expression reporter modulators in myotubes – cell-based, C2C12 myotubes, firefly/Renilla luciferase, luminescence, FRG1 inhibition for FSHD, primary screen (AID 1084). Particulars: FRG1 promoter luciferase, higher = more signal, called active from +8 up or from −8 down.
Experiment [9] in a line: small molecules captured by biotinylated probe aFST – biochemical, small-molecule microarray, fluorescence 635/667, stem cell growth factor project, primary screen (AID 1086).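 Also: score merges 667 nm fluorescence with signal-to-noise of each printed compound spot.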 Particulars: higher = more signal.
Experiment [10] in a line: binders of probe aHhip on microarray, primary screen, stem cell growth factor project, biochemical, small-molecule microarray, fluorescence 635/667 (AID 1087).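 Also: score merges spot fluorescence at 667nm with spot signal to noise ratio.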 Particulars: higher = more signal.
The subject of experiment [11] is PRMT1 (protein arginine N-methyltransferase 1). Put plainly: small molecules binding arginine methyltransferase PRMT1 – biochemical, small-molecule microarray, 635 nm fluorescence, primary screen (AID 1088).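 Also: binding of Prmt1 protein to compounds spotted on small-molecule microarray slides.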 Particulars: higher = more signal.
Experiment [12] in a line: growth effects on S. cerevisiae YJM789 – YJM789 clinical isolate, OD600, 24 h, basal, primary screen (AID 1089).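 Also: growth of clinical yeast isolate S. cerevisiae YJM 789 seeded 1000 cells per well; test concentration not given here.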 Particulars: higher = more signal, called active from +8 up or from −8 down.
A short description of experiment [13]: S. pombe growth modifiers, basal conditions – strain 972, OD600, 24 h, no modulator, primary screen (AID 1090).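 Also: basal condition with compound alone and no growth modifier present; test concentration not given here.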 Particulars: S. pombe 972 growth, higher = more signal, called active from +8 up or from −8 down.
A short description of experiment [14]: budding yeast growth modifiers under rapamycin – strain BY4716, OD600, 96 h, primary screen (AID 1091). Also: test concentration not given here. Particulars: S. cerevisiae BY4716 + rapamycin, higher = more signal, called active from +8 up or from −8 down.
For experiment [15], the target named is Torsin-1A-interacting protein 2 (Homo sapiens) (UniProt Q8NFQ8). The experiment in a line: small molecules binding lysate-expressed LULL1 – cell lysate, human LULL1 lysate, 635/667 nm fluorescence, primary screen (AID 1092).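 Also: probe is lysate of COS7 cells overexpressing human LULL1; score merges per-feature 667 nm fluorescence with signal-to-noise.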 Particulars: small-molecule microarray, hLULL1 lysate binding, 635 nm fluorescence; higher = more signal.
Chain of Torsin-1A-interacting protein 2 (Homo sapiens) (Q8NFQ8 whole entry, looked up): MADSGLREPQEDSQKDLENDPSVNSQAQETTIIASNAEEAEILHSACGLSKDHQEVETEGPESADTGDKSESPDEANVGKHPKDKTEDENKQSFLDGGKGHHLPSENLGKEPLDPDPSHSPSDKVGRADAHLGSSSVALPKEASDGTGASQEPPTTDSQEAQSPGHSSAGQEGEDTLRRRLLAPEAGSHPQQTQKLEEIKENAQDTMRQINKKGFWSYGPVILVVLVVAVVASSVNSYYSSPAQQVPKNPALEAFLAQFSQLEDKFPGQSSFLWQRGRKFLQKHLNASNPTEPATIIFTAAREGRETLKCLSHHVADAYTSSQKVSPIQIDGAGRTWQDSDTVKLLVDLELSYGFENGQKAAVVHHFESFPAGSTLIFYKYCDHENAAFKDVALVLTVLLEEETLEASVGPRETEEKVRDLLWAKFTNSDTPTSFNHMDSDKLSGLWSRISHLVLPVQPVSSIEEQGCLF
The nature of experiment [16]: optical density change of DRC41 E. coli – strain DRC41, OD650, 24 h, E. coli filamentation project, primary screen (AID 1093).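 Also: MC1000 strain lacking acrAB efflux and sulA so SOS filamentation is blocked; test concentration not given here.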 Particulars: E. coli DRC41 growth, higher = more signal, called active from +8 up or from −8 down.
Experiment [17] in a line: probe aLefty2 binding to arrayed compounds – biochemical, biotinylated probe, 635/667 nm fluorescence, primary screen (AID 1094).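 Also: score merges spot fluorescence near 667 nm with spot signal-to-noise ratio.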 Particulars: small-molecule microarray, higher = more signal.
Experiment [18] has as its system Noggin (protein binding on small-molecule microarray). The experiment in a line: small molecules binding Noggin protein – biochemical, 635/667 nm fluorescence, primary screen (AID 1095).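 Also: score merges 667 nm feature fluorescence with signal to noise over triplicate slides.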 Particulars: 635 nm fluorescence, higher = more signal.
Experiment [19] has as its target Neurogenic locus notch homolog protein 3 (Homo sapiens) (UniProt Q9UM47). Put plainly: small molecules binding NOTCH3 protein – biochemical, 635/667 nm fluorescence, primary screen (AID 1096). Particulars: small-molecule microarray, 635 nm fluorescence, higher = more signal.
Experiment [20] is described as follows: probe aEGFR binding to arrayed compounds – biochemical, biotinylated probe, 635/667 nm fluorescence, primary screen (AID 1097).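 Also: probe is a biotinylated anti-EGFR antibody binding compounds printed on slides; score combines fluorescence near 667 nm and signal to noise of each spot.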 Particulars: small-molecule microarray, higher = more signal.

Calls of active or inactive are those of the source.

Chain of Neurogenic locus notch homolog protein 2 (Homo sapiens) (Q04721 whole entry, looked up, canonical isoform): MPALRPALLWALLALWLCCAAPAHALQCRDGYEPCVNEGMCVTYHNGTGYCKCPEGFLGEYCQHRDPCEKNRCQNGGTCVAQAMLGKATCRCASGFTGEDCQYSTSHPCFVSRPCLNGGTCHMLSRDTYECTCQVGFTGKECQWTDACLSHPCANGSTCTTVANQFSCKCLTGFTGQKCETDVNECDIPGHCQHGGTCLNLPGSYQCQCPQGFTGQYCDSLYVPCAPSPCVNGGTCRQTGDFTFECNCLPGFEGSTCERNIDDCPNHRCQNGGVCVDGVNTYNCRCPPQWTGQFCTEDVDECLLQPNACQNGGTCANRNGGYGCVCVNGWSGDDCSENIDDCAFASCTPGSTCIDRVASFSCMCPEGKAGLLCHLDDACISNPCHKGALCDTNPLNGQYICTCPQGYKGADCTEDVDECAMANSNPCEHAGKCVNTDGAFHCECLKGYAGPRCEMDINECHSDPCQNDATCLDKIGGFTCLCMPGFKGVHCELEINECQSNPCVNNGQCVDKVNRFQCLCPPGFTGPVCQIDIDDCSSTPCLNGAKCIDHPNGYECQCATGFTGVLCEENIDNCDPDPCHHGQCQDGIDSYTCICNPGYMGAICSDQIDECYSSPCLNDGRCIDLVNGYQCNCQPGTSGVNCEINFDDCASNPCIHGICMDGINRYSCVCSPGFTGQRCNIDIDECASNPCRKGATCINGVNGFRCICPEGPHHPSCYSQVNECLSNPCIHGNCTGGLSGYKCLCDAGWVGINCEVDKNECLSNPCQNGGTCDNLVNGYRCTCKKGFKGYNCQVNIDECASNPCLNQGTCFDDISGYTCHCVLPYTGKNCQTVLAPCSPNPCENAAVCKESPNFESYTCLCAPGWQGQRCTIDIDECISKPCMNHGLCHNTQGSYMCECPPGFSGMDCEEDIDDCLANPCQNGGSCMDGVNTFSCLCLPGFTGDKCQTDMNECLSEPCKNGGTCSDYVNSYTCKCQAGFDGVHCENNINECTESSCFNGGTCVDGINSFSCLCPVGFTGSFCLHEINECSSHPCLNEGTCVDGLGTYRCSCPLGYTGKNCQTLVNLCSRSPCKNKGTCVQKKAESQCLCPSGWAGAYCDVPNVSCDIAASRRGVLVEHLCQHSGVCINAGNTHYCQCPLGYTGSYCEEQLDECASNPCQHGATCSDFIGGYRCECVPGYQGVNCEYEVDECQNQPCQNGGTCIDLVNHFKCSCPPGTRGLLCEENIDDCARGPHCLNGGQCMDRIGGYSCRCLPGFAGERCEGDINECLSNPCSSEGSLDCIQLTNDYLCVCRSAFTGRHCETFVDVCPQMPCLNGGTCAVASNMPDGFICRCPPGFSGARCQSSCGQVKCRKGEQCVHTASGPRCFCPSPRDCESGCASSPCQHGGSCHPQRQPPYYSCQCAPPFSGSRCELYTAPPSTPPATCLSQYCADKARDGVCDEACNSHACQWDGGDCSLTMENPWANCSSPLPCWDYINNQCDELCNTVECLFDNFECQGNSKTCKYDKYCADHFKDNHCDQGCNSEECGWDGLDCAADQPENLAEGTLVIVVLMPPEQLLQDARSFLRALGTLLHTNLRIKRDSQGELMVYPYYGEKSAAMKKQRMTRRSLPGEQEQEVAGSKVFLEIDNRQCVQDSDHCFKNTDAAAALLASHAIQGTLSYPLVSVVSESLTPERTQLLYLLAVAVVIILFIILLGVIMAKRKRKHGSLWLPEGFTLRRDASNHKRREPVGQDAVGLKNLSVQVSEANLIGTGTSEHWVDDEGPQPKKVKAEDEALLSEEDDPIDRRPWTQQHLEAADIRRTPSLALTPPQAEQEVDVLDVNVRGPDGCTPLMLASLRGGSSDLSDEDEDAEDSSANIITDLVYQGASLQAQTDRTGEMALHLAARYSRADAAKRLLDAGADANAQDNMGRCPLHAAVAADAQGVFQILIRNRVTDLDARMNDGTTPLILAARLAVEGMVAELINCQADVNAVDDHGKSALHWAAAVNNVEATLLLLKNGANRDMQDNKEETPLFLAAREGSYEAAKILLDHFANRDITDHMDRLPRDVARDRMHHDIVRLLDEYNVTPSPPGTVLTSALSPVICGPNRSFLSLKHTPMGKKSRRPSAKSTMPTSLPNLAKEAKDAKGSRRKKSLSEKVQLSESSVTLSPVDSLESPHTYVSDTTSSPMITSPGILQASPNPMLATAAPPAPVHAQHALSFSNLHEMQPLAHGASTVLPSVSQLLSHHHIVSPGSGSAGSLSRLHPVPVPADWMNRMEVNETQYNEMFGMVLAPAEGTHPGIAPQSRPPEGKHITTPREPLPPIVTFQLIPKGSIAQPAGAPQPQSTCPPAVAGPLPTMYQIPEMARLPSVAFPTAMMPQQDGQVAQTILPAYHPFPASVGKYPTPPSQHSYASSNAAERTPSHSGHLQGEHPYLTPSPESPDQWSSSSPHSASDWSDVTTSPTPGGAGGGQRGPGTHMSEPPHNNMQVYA

In the case of `C=CCN1Cc2ccccc2C[C@@]2(N=C(c3ccc(OCCCO)cc3)O[C@H]2c2ccccc2)C1=O`, the composite z-score was 0.633 in [1]; 0.604 in experiment [2]; 0.0109 in experiment [3]; -0.364 in [4]; 1.09 in experiment [5]; 1.04 in [6]. Moreover, the composite z-score in [7] is 1.29; in experiment [9] it was 0.383; in [10], 0.297; in experiment [11] it was 1.55; in experiment [15], 3.13; in experiment [17], -0.051. The composite z-score came out at 1.04 in experiment [18], 0.968 in [19] and 0.0047 in experiment [20]. In addition, the z-score in experiment [8] was -1.32 (inactive); in experiment [12], -4.69 (inactive); in experiment [13], -11.1 (active); in experiment [14] it was 4.42 (inactive); in [16], 0.55 (inactive).
Turning to `CC(C)C(O)C1C=CC2C(=O)N(C)C(=O)C2N1Nc1ccccc1` (stereo not given), the composite z-score is 0.383 in [1]; 0.681 in experiment [2]; 0.364 in experiment [3]; 0.914 in experiment [4]; 1.69 in experiment [5]; 1.19 in experiment [6]. For the same compound, the composite z-score in experiment [7] is 1.37; in experiment [9] it was 1.35; in experiment [10], 0.67; in experiment [11], 0.694; in experiment [15], 3.3; in experiment [17], 0.873. The results for the composite z-score in experiment [18], in experiment [19] and in experiment [20] were 0.206, 0.707 and 0.515, respectively. Further, the z-score was 2.73 (inactive) in experiment [8]; 0.324 (inactive) in [12]; -0.163 (inactive) in experiment [13]; 0.204 (inactive) in [14]; -0.381 (inactive) in [16].
In the case of `CCOc1cc(C(O)C2C=CC3C(=O)N(C)C(=O)C3N2N2CCCCC2)ccc1O` (stereo not given), the composite z-score in [1] is -0.152; in experiment [2], 0.38; in [3], 0.0421; in experiment [4] it was 0.348; in [5], 0.885; in experiment [6] it was 1.45. The composite z-score amounted to 0.496 in experiment [7]; 0.707 in [9]; 0.0139 in [10]; 0.163 in [11]; 2.56 in [15]; 0.0209 in experiment [17]. For the same compound, the composite z-score in experiment [18] was -0.185; in experiment [19], 0.0152; in experiment [20], 0.0054. The z-score in [8] was 0.133 (inactive); in experiment [12], 1.26 (inactive); in [13] it was 0.803 (inactive); in experiment [14], 1.63 (inactive); in experiment [16], -0.613 (inactive).
In the case of `COc1ccc([Si](C)(C)[C@H]2[C@H](CCn3cc([C@H](O)c4ccccc4)nn3)O[C@@]3(C(=O)N(Cc4ccc(N5CCOC5=O)cc4)c4ccccc43)[C@@H]2C)cc1`, the composite z-score in experiment [1] is 0.365; in experiment [2] it was -0.437; in experiment [3], -0.204; in [4], -0.111; in [5], -1.11; in experiment [6] it was 0.276. Moreover, the composite z-score in experiment [7] was -0.426; in [9] it was -0.757; in experiment [10], -0.236; in [11], -0.562; in experiment [15] it was -0.241; in [17], -0.0713. The values for the composite z-score in experiment [18], in experiment [19] and in experiment [20] were -1.49, -0.865 and -0.227, respectively. Further, the z-score in [8] is -1.58 (inactive); in experiment [12], 1.75 (inactive); in experiment [13], 1.78 (inactive); in [14], 3.45 (inactive); in experiment [16], 0.28 (inactive).
Turning to `CCOC(=O)C1=CC[C@@H](c2cc(Cl)ccc2Cl)N(S(=O)(=O)c2ccc(C)cc2)[C@H]1c1ccc(OC)cc1`, the composite z-score in experiment [1] is 0.522; in experiment [2], 0.0025; in experiment [3] it was 0.259; in experiment [4], 0.582; in [5], 0.147; in [6] it was -0.362. The composite z-score in experiment [7] is 0.13; in [9], 0.623; in [10], 0.082; in experiment [11] it was -0.393; in experiment [15], 0.506; in experiment [17], 0.754. In addition, the composite z-score was -0.546 in experiment [18], -0.329 in experiment [19] and 0.379 in [20]. Besides, the z-score in experiment [8] is -1.69 (inactive); in experiment [12], 1.31 (inactive); in experiment [13], 2.17 (inactive); in experiment [14], 1.43 (inactive); in experiment [16], -0.0891 (inactive).
